Hit rate of the full screen: of about 190,000 compounds, about 1,300 (0.68%) were called active. Only a selection was taken, and actives are over-represented in it overall. Values without a mark were called inactive. Rule as the data show it: active = inhibition above about 50%; inactive = the rest.
These compounds were tested against Mannose-6-phosphate isomerase (Homo sapiens) (UniProt P34949) (assay: MPI inhibition at elevated mannose 6-phosphate – biochemical, fluorescence intensity, high mannose 6-phosphate, primary screen (AID 1220)). Details: recombinant PMI enzyme, coupled fluorescence intensity; at 20 µM; stronger effect = higher value.
Sequence of Mannose-6-phosphate isomerase (Homo sapiens) (P34949 whole entry, looked up): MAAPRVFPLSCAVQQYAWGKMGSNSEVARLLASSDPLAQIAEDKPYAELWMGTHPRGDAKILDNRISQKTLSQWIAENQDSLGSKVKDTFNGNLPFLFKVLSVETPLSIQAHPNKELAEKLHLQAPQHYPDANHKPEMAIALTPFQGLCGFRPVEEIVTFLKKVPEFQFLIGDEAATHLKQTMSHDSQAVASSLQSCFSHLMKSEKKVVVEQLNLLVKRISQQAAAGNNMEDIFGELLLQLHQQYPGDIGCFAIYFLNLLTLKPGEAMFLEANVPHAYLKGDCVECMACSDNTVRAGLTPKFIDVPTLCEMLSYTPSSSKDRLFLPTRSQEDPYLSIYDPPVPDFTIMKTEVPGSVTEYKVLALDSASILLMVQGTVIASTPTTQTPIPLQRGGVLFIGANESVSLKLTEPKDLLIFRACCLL
With `Cc1cccc(N2CSC3=C(C#N)C(c4ccc(C)o4)CC(=O)N3C2)c1` (centres undefined) the inhibition was -1.2%. With `N#Cc1cc2c(nc1SC1CC(=O)N(c3ccccc3)C1=O)CCC2` (centres undefined) the inhibition was 35.2%. Work on `COc1ccc2cc(/C=N/NC(=O)CN(c3ccccc3)S(=O)(=O)c3ccccc3)c(Cl)nc2c1` yielded an inhibition of 5.6%. With `COc1cc2cnncc2cc1OC` the inhibition was -4.8%. Compound `COc1ccc(C(=O)NC(C)c2nnc(SCC(=O)Nc3nc4ccccc4s3)n2C)cc1` (centres undefined) has an inhibition of 4.8%. With `O=[N+]([O-])c1c(NCCO)cc(N2CCN(Cc3ccc4c(c3)OCO4)CC2)c2nonc12` the inhibition was 49.1%. With `Oc1ccc(CN2CCC(Cc3ccccc3)CC2)c2cccnc12` the inhibition was 46.2%. With `O=C(Sc1cccc2cccnc12)c1ccc(F)cc1` the inhibition was 11.3%. In the case of `O=[N+]([O-])c1ccc(O)c(C=Nc2ccc3c(c2)OCCO3)c1`, the inhibition is reported as 52.8% (active). `CCc1nc2ccc(C(=O)Nc3ccc(NC(C)=O)cc3)cc2nc1CC` showed an inhibition of 7.1%. `CCC(=O)Nc1cccc2cccnc12` was tested, and the inhibition was 1.3%. In the case of `C/C(=C\C(=O)Nc1cc(C)on1)c1ccccc1`, the inhibition is reported as 15.6%. `CC(=O)Nc1cccc(NC(=O)CSc2ccc3nnc(CCNC(=O)c4ccccc4)n3n2)c1` showed an inhibition of 10.1%. With `O=C(c1cccc(F)c1)N1CCN(c2cc(N3CCCCC3)c(F)cc2[N+](=O)[O-])CC1` the inhibition was 15.2%. For `CC(=O)c1coc2c1cc(O)c1ccccc12`, the inhibition was 4.7%. For `COc1ccc(C2CC(=O)N3CN(c4ccc(C)c(Cl)c4)CSC3=C2C#N)cc1` (centres undefined), the inhibition was 19.1%. In the case of `COc1ccc(C(=O)N2CCN(Cc3ccccc3C)CC2)cc1OC`, the inhibition is reported as -3.6%. For `CC(CCc1ccccc1)NC(=O)CN1CCN(c2ccc(O)cc2)CC1` (centres undefined), the inhibition was 65.2% (active). `COc1ccc2c(c1)CC/C(=C/c1ccco1)C2=O` was tested, and the inhibition was 57.4% (active). With `CC(C)(C)NC(=S)NCc1ccc2c(c1)OCO2` the inhibition was -10.4%. `COc1ccc(O)c(C(c2c(C)[nH][nH]c2=O)c2c(C)[nH][nH]c2=O)c1` was tested, and the inhibition was 56.6% (active). Work on `CC(C)(C)[C@H]1C=C(C(=O)N2CCN(Cc3ccc4c(c3)OCO4)CC2)O[C@@H](OCc2ccc(CO)cc2)C1` yielded an inhibition of 2.7%. `O=C(COC(=O)c1ccc2c(=O)n3c(nc2c1)CCC3)NC1CCS(=O)(=O)C1` (centres undefined) gave an inhibition of -5.4%. With `Cc1ccc(NS(=O)(=O)c2ccc3[nH]c(=O)c(=O)[nH]c3c2)cc1Cl` the inhibition was 14.3%. Work on `COc1cccc(C(=O)Nc2ccc(S(=O)(=O)Nc3onc(C)c3C)cc2)c1` yielded an inhibition of -1.9%. `CCC(=O)N(C1=C(NC)C(=O)c2ccccc2C1=O)C(C)C` was tested, and the inhibition was 62.3% (active). With `CCOC(=O)c1c(-c2cccc([N+](=O)[O-])c2)csc1NC(=O)C1CC1` the inhibition was 40.4%. `COc1ccc(C=C(c2nc3ccccc3s2)c2nc3ccccc3s2)cc1O` was tested, and the inhibition was 31.1%. Compound `Cc1c(NC(=O)Oc2ccccc2)sc(=S)n1C` has an inhibition of -4.6%. In the case of `Cn1cc(S(=O)(=O)CC(=O)Nc2ccc3c(c2)OCO3)c2ccccc21`, the inhibition is reported as 25.7%. With `COc1cc(/C=N/NC(=O)C(Cc2c[nH]c3ccccc23)NC(=O)OCC(C)C)cc([N+](=O)[O-])c1OCc1ccccc1` (centres undefined) the inhibition was 53.6% (active). `CCC1CCCCN1C(=S)Nc1cccc(S(=O)(=O)N(C)C)c1` (centres undefined) showed an inhibition of -6.4%. `O=c1cc(CO)oc(C(Nc2cccc([N+](=O)[O-])c2)c2ccccn2)c1O` (centres undefined) gave an inhibition of 28.5%. Compound `CCn1c(SCC(=O)N/N=C/C=C\c2ccccc2[N+](=O)[O-])nc2ccccc21` has an inhibition of 6.4%. With `COc1ccc(S(=O)(=O)Nc2cc3c4c(oc3c3ccccc23)CC(C)(C)CC4=O)cc1` the inhibition was 50.1% (active). For `CC(=O)c1cccc(N/C=C\C(=O)c2ccc(C)cc2)c1`, the inhibition was 1.9%. In the case of `Cc1ccccc1N=Cc1cc2c(cc1O)OC(N)=C(C#N)C2c1ccccc1` (centres undefined), the inhibition is reported as 55% (active). `Cc1ccc(Nc2cc(C)nc3c(C)ccc([N+](=O)[O-])c23)cc1` was tested, and the inhibition was 10.2%. In the case of `O=C(Cc1c[nH]c2ccccc12)NCc1ccccc1F`, the inhibition is reported as 7.1%. In the case of `CCC(/C=C1\Sc2ccc(OC)cc2N1CCO)=C\c1sc2ccc(OC)cc2[n+]1CCO`, the inhibition is reported as 13%. `Cc1nc2ccc(NC(=S)N3CCOCC3)cc2nc1C` was tested, and the inhibition was 45.1%. In the case of `O=C(NC1=C(Nc2ccc(F)cc2)C(=O)c2ccccc2C1=O)c1ccc(Cl)cc1`, the inhibition is reported as 55.3% (active). `CCOC(=O)C1CCCN(C2CC(=O)N(c3ccc(C)cc3)C2=O)C1` (centres undefined) gave an inhibition of -2.1%. For `CC(=O)c1ccc(N2CCN(C(=O)Nc3ccc(C)cc3)CC2)cc1`, the inhibition was -1.7%. `CN(C)C(=O)C1(c2ccccc2)CCN(S(=O)(=O)c2ccccc2)CC1` was tested, and the inhibition was 14.9%. `COc1cc2c(cc1/C=C/C(=O)O)OC(C)C2` (centres undefined) showed an inhibition of 13.7%. `CCc1ccc(S(=O)(=O)/N=C2\C=CC(=O)c3ccccc32)cc1` was tested, and the inhibition was 50.7% (active). `COc1ccc(CC(=O)NCc2n[nH]c(=S)n2-c2ccccc2)cc1` gave an inhibition of -0.6%. In the case of `CC(C)(C)c1nn(-c2ccccc2)c2[nH]c(=O)c(CNc3ccc4c(c3)OCCO4)cc12`, the inhibition is reported as 5.7%.
